Compounds with a hit are over-represented: about 3.2% of the library has one in this group of screens.
ALOX12 inhib – inhibitors of human 12-lipoxygenase (ALOX12). P18054. purified 12-hLO, xylenol orange hydroperoxide absorbance. Potency, µM (doses to about 57.1 µM), for inactives: at the highest dose activity change, negative = inhibition, actives largely listed as inhibitors. 150,000 compounds, 0.12% hits; note: potency is the fitted concentration of half-maximal effect; nearly all actives have a fitted effect of over 55% in size
Target sequence (P18054 whole entry, looked up): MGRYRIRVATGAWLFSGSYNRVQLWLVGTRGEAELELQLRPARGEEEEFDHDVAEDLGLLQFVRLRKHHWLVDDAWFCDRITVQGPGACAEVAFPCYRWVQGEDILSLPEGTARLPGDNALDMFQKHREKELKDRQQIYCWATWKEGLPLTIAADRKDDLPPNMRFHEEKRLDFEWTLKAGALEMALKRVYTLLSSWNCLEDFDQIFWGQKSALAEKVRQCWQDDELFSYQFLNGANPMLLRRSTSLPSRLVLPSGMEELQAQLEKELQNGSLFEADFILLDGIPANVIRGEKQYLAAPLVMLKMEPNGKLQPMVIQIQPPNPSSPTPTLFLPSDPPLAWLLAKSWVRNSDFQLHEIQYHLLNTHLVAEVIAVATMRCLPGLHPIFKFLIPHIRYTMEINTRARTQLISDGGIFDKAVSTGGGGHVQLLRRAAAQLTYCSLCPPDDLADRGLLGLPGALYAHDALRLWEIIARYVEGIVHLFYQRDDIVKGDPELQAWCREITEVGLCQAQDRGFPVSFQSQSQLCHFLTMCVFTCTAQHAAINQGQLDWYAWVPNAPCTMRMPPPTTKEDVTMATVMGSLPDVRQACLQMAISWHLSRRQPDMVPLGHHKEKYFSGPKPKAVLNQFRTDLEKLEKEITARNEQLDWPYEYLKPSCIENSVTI
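Lipoxygenase turnover measured by absorbance at 573 and 405 nm after Fe-XO development. Human 12hLO 150 nM, arachidonate 40 uM, pH 7.0 Hepes buffer with detergent; 15 min compound preincubation, 30 min reaction.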
PNC assembly inh – blocks assembly of the perinucleolar compartment; PC3M PTB-GFP, PNC prevalence imaging, 16 h; hits give low values; activity change (PNC), negative = inhibition, % at 10 µM; 140,000 compounds, 3.1% hits;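 active = readout at or below -70, meaning at least 70% loss of cells showing the perinucleolar compartment, a nuclear body marking cancer cells; inconclusive = readout between -30 and a set limit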;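 note: plate controls were DMSO wells for no effect and camptothecin positive control wells for full effect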
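Read-out is percentage of cells bearing a perinucleolar compartment, from automated 20x imaging of fixed, Hoechst-stained PC3M PTB-GFP cells. Cells were seeded 4 h, then exposed 16 h to compound (23 nl of library stock) in duplicate plates.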
15-hLO-2 inh – 15-hLO-2 (ALOX15B) enzyme inhibition. O15296. purified 15hLO-2, xylenol orange hydroperoxide absorbance. Potency, µM (highest dose often 57.1 µM), for inactives: at the top dose activity change, negative = inhibition, actives largely listed as inhibitors. 110,000 compounds, 0.56% hits; note: potency is the fitted concentration of half-maximal effect; nearly all actives have a fitted effect of over 60% in size
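Screening format was qHTS against 50 nM purified 15hLO-2 in Hepes pH 7.5 with detergent. Activity follows hydroperoxide formation from 45 uM arachidonic acid, measured as 573:405 nm absorbance ratio of the ferric-xylenol orange complex.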
Starred values were filed as active, the others as inactive; ? = inconclusive; · = no result given; ! = not confirmed by another sample; [ ] = remark or other dose. Unless noted, calls come from the whole dose curve; as a rule, active = well fitted curve in the direction sought with a large enough effect; inconclusive = small, poorly fitted or top-dose-only effect, or another doubt; inactive = no such curve, though single readings can be large; an effect the other way counts as inactive or inconclusive. Unless noted, % is set by controls: 0 for no effect and ±100 for the full control effect.

SMILES	ALOX12 inhib	PNC assembly inh	15-hLO-2 inh
COc1ccc2c(c1OC)CN1CCc3cc4c(cc3[C@@H]1[C@@H]2O)OCO4	-0.4%	44.2	·
CCN(CC)CCCn1c(-c2ccccc2)nc2c(N(CCOC)CCOC)nc(C)nc21	-2.9%	·	8.6%
CN(C)c1ccc(-c2nccc(NCCN3CCOCC3)n2)cc1	-1.7%	·	16.3%
CCC(C)NC(=O)c1n[nH]c(=O)c2ccccc12 (stereo unspecified)	-5.1%	-100.0*	1.0%
O=C(NCCCN1CCC(Cc2ccccc2)CC1)C1CC(=O)N(C2CCCCCC2)C1 (stereo unspecified)	-1.9%	45.4	31.5%
COc1ccc(N2CCN(Cc3nc4c(c(=O)n(C)c(=O)n4C)n3CC(C)=O)CC2)cc1	-1.4%	-8.7	·
NC(N)=NCCN1CCCCCCC1	-0.7%	·	5.1%
N#CC1=C2SCN(c3ccccc3)CN2C(=O)CC1c1cccs1 (stereo unspecified)	?	-2.7	12.6µM*
COCC(=O)N1CCC2(CC1)CN(Cc1ccc(C#N)cc1)C2	1.5%	·	5.6%
COC(=O)[C@H]1CC=C[C@H]2CCN(Cc3ccc(Cl)c(Cl)c3)C(=O)[C@@H]12	-9.1%[0.00818 µM]	·	-14.1%[0.0915 µM]
CCCC(c1nnnn1CS(=O)(=O)c1ccc(C)cc1)N1CCN(c2ccccc2)CC1 (stereo unspecified)	-1.1%	?	-3.3%
O=C(Nc1nccs1)c1ccc(Br)o1	4.4%	-100.0*	·
COc1cccc(CN(CC2CCCO2)S(=O)(=O)c2ccc(S(=O)(=O)N(C)C)cc2)c1 (stereo unspecified)	-0.2%	-21.8	6.6%
CO[C@]1(C2=NCCN2)COc2ccccc2O1	-7.8%	·	17.8%
Cc1ccc(C(=O)N/C(=C\c2cccs2)C(=O)NCc2ccncc2)cc1	5.9%	15.4	·
CCOc1ccc(-n2nc3c(=O)n(CCN4CCCCC4)nc(C)c3c2C)cc1	-0.5%	36.9	·
CC1CC(C)(C)CC2(C1)NC(=O)N(CC(=O)NC1CCCc3ccccc31)C2=O (stereo unspecified)	15.6%	40.0	·
Cc1cc(C)cc(OCC(=O)NCC2CCCO2)c1 (stereo unspecified)	-0.8%	64.4	1.9%
COc1ccc(C(=O)Nc2ccc(-c3ccc(NC(=O)c4ccc(OC)cc4)c(OC)c3)cc2OC)cc1	1.9%	-0.5	·
O=c1cc(-c2ccccc2)nc2nc(-c3ccco3)[nH]n12	-1.2%	-116.6*	20.1%
COc1ccc(C2(O)CCN(CCCCOc3ccccc3)CC2)cc1	-8.1%	?	50.2%
Cc1cccc(-c2nc(=S)c3c(n2Cc2ccco2)CCCC3)c1	-20.4%	?	?
Cc1nnc(SCc2nc(N)nc(Nc3ccccc3)n2)s1	2.3%	5.4	7.4%
CN1C(=O)CC(C(=O)O)SC1=Nc1cc(Cl)c(O)c(Cl)c1 (stereo unspecified)	-2.6%	-5.2	-8.7%
CCC(C)c1ccccc1NC(=O)C1CCCO1 (stereo unspecified)	-2.7%	?	-6.5%
SMILES	ALOX12 inhib	PNC assembly inh	15-hLO-2 inh
COCCCNC(=O)c1ccccc1SC	-2.5%	-106.6*	-1.0%
CCCOC(=O)c1c(NC(=O)CCCn2nc([N+](=O)[O-])cc2C)sc(C(=O)OC)c1C	0.3%	-119.3*	·
O=C(O)c1ccc(N2CCCCC2)cc1	-3.3%	12.4	4.7%
COc1ccc2[nH]cc(CCNc3nc(-c4ccccc4OC)nc4ccccc34)c2c1	·	·	10.4%
COC(=O)[C@@H]1[C@@H]2C[C@H]3c4[nH]c5ccccc5c4CCN3C[C@@H]2CC[C@@H]1OS(=O)(=O)O	3.8%[11.4 µM]	·	-4.5%[11.4 µM]
CCCOc1ccc2c3c(c(=O)oc2c1OCCC)CCCC3	0.5%	-111.4*	-10.3%
COc1ccc(C(=O)NN=C(Cc2ccccc2)Cc2ccccc2)cc1OC	-0.9%	8.9	·
Nc1cc(Cl)c(N)c(Cl)c1	-2.8%	·	-18.4%
CCCN1Cc2cccc(C(=O)Nc3ccc4c(c3)OCO4)c2C1=O	-9.7%	11.4	-3.4%
Cc1ccc2[nH]c(=O)c(CNC(C)(C)C)cc2c1	-6.4%	-106.9*	21.3%
O=C(CSc1nn(-c2ccccc2)c(=S)s1)NC1CCS(=O)(=O)C1 (stereo unspecified)	-2.0%	49.9	·
N#Cc1c(-c2ccco2)c2c([nH]c1=S)CCCC2	-0.3%	?	-29.5%
COc1ccc(NC2C[C@H]3CCCC(=O)N4CC[C@@H](C2)[C@@H]34)cc1 (stereo partly specified)	0.1%[0.00818 µM]	·	-2.2%[0.0915 µM]
CN1CCN(c2ncc3nc(-c4cccc(C#N)c4)c(=O)n(CCc4ccccc4)c3n2)CC1	·	·	17.6%
NC(=O)CC[C@H](NC(=O)OCc1ccccc1)C(=O)OCc1ccc(Cl)cc1	-1.2%	-92.9*	·
COC(=O)CCCCC1SCC(NC(=O)OC)C1NC(=O)OC (stereo unspecified)	1.7%	-86.0*	-4.0%
C/C(Cn1cnc([N+](=O)[O-])n1)=N\NC(=O)c1cccc(F)c1	1.0%	-88.0*	·
O=P(COc1ccccc1)(c1ccccc1)c1ccccc1	2.6%	51.9	-0.5%
COc1ccc(S(=O)(=O)N(C)c2ccc(OCC(=O)Nc3cc(C)on3)cc2)cc1	-8.9%	-97.0*	2.6%
COC(=O)c1[nH]c2c(c1C)C(=O)CC(c1cc(OC)ccc1OC)C2 (stereo unspecified)	0.2%	?	-1.2%
Cc1ccc(-c2cc(C(F)(F)F)n3ncc(C(=O)N4CCN(C)CC4)c3n2)cc1	-3.1%	-100.0*	23.3%
CCCNC(=S)N1CCN(CC)CC1	-2.2%	-10.8	·
CC(C)C[C@@H](CC(=O)N[C@@H](CCC(=O)O)CC(=O)O)NC(=O)[C@@H]1CNCC[C@H]1NC(=O)C[C@H](CCCN)NC(=O)C[C@H](CO)NC(=O)[C@@H]1CNCC[C@H]1N	2.4%	·	·
CCn1c(CCC(=O)Nc2nc3c(s2)CCCC3)nc2cc(S(=O)(=O)N(C)C)ccc21	-0.7%	-4.4	8.8%[2.29 µM]
COC(=O)Cc1nnc(NC(=O)c2ccccc2)s1	-6.6%	-94.7*	-10.5%
SMILES	ALOX12 inhib	PNC assembly inh	15-hLO-2 inh
N#C/C(=C\c1cn(CCOc2ccccc2F)c2ccccc12)C(=O)NCc1cccs1	0.2%	?	·
COc1ccc(NC(=O)N2CC[C@@]3(CCCNC3)C2)cc1	-1.6%	·	0.3%
Cc1ccc(C2CC2C(=O)NNC(=S)Nc2ccc(Cl)cc2)cc1 (stereo unspecified)	17.1%	-96.8*	·
O=C(Nc1ccc(O)c2c(=O)cc(-c3ccccc3Cl)oc12)c1cccc(Cl)c1	-0.4%	-80.0*	·
CC1(C(=O)CSc2nc3ccccc3[nH]2)CCC(=O)O1 (stereo unspecified)	4.4%	-100.0*	·
CC/C=C\C/C=C\C/C=C\CCCCCCCC(=O)O	-5.3%[0.00818 µM]	·	14.1µM*!
Cc1ccc(-n2c(=O)c3sccc3n(Cc3cc(=O)n4cc(Cl)ccc4n3)c2=O)cc1F	-6.9%	-82.9*	·
Cc1cccc(N2CCN(C(=O)c3ccoc3C)CC2)c1C	-2.0%	42.0	·
CN(C)c1ccc(/C=N\Nc2nc(-c3ccccc3)cc(=O)[nH]2)cc1	-3.5%	-118.2*	·
C[C@@]1(C(NC(=O)c2ccc(-c3ccccc3)cc2)c2ccc(Cl)cc2)C[C@H]1C1CCCCC1 (stereo partly specified)	6.8%	·	14.2%
COc1ccccc1Nc1ncccc1C(=O)NCc1ccccc1	-1.4%	30.6	7.2%
O=c1cc(-c2ccccc2)[nH]c2ccc(Cl)cc12	2.4%[0.00818 µM]	·	1.2%[0.0915 µM]
CCCN(CCC)C(=O)Cn1c(=O)n(CCCCCC(=O)Nc2ccccc2)c(=O)c2sccc21	-3.0%	-9.0	·

Bioassay records: PubChem BioAssay, National Center for Advancing Translational Sciences (NCATS)
